# Laboratory results as given in PubChem BioAssay (Tox21).
# A number with no mark means an inactive call. Records with an inconclusive call do not appear. Where a call stands in place of a potency, no number is given. The source made the active and inactive calls. Unless noted, calls come from the whole dose curve.
# Tests used:
# [1] = Nuclear factor erythroid 2-related factor 2/antioxidant responsive element (Nrf2/ARE) small molecule agonists: qHTS cell viability counter screen in human keratinocytes (AID 1919968; active = well fitted curve in the direction sought with a large enough effect in the repeat runs; an effect the other way counts as inactive or inconclusive; note: nearly all actives have a fitted effect of over 55% in size; note: potency is the fitted concentration of half-maximal effect)
# Method in brief: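 Viability counter-screen: KeratinoSens reporter cells, DMSO-delivered compounds, 23 h at 37 C, CellTiter-Fluor fluorescence.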
# [2] = Nuclear factor erythroid 2-related factor 2/antioxidant responsive element (Nrf2/ARE) small molecule agonists: luciferase reporter gene qHTS assay in human keratinocytes (AID 1919969); note: nearly all actives have a fitted effect of over 35% in size; note: potency is the fitted concentration of half-maximal effect
# [3] = target: Gonadotropin-releasing hormone receptor (Homo sapiens) (UniProt P30968); assay: Human gonadotropin-releasing hormone receptor (GnRHR) small molecule agonists, calcium flux assay in GnRHR-HEK293 cells (AID 1920063); note: nearly all actives have a fitted effect of over 35% in size; note: potency is the fitted concentration of half-maximal effect
# Method in brief: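 Tox21-format agonist screen using human GnRHR-expressing HEK293 cells and a fluorescent calcium dye; kinetic 3-min fluorescence reading after compound addition, 15-point concentration series run in triplicate.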
# [4] = target: KiSS-1 receptor (Homo sapiens) (UniProt Q969F8); assay: Human kisspeptin (KISS1R) small molecule agonists, calcium flux assay in KISS1R-HEK293 cells (AID 1920064; active = well fitted curve in the direction sought with a large enough effect in the repeat runs; an effect the other way counts as inactive or inconclusive)
# Method in brief: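 Intracellular calcium mobilization in KISS1R-HEK293 cells was recorded by fluorescence (Ex/Em 480/540) for 3 min following compound addition to cells pre-loaded 1 h with calcium dye.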
# [5] = G protein-coupled receptor (GPCR) small molecule agonists, calcium flux assay: HEK293 wild type cell line counter screen (AID 1920065)
# Method in brief: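 In this agonist-mode screen, ATP is the positive control and DMSO the vehicle. Cells grow 18 h before a 1 h dye incubation at 37 C; signal is taken at Ex/Em 480/540 over 3 min.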
# [6] = p53 small molecule agonists, cell-based qHTS assay with human liver microsomes (AID 1963577);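 note: p53 response element beta-lactamase reporter cells with liver microsomes plus NADPH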
# Method in brief: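 p53RE-bla cells; 5 h settle, 37 C/5% CO2; cpd + HLM 0.5 mg/mL + NADPH 0.5 mg/mL (final); 16 h 37 C; LiveBLAzer 2 h RT dark; fluorescence readout.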
# [7] = p53 small molecule agonists, cell-based qHTS assay with human liver microsomes: qHTS cell viability counter screen (AID 1963579); note: nearly all actives have a fitted effect of over 45% in size; note: potency is the fitted concentration of half-maximal effect
# Method in brief: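 Luminescent CellTiter-Glo read-out, 30 min at room temperature, gauged cytotoxicity in p53RE-bla cells exposed 16 h at 37 C to DMSO-dissolved compounds with metabolic activation by human liver microsomes and NADPH, each 0.5 mg/mL final.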
# [8] = p53 small molecule agonists, cell-based qHTS assay with rat liver microsomes: qHTS cell viability counter screen (AID 1963580); note: nearly all actives have a fitted effect of over 45% in size; note: potency is the fitted concentration of half-maximal effect
# Method in brief: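 HCT-116 p53RE-bla, 4,000 cells/well, 5 h pre-incubation; cpd + rat liver microsomes 0.5 mg/mL + NADPH 0.5 mg/mL (final); 16 h, 37 C; CellTiter-Glo, 30 min RT; luminescence.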
# [9] = p53 small molecule agonists, cell-based qHTS assay: qHTS cell viability counter screen (AID 1963581); note: nearly all actives have a fitted effect of over 45% in size; note: potency is the fitted concentration of half-maximal effect
# Method in brief: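 Compounds are pinned onto HCT-116 p53RE-bla cells and left 16 h at 37 C. Following the reporter FRET read, ATP is quantified by CellTiter-Glo luminescence after 30 min at room temperature.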
# [10] = target: 5-hydroxytryptamine receptor 2A (Homo sapiens) (UniProt P28223); assay: 5-hydroxytryptamine receptor 2A (HTR2A) small molecule antagonists, cell-based qHTS assay (AID 1963586); note: nearly all actives have a fitted effect of over 45% in size; note: potency is the fitted concentration of half-maximal effect
# Method in brief: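 Antagonist-mode intracellular calcium assay: DOI (4 nM) added after 5 min compound pre-incubation at room temperature to dye-loaded HTR2A-CHO cells. Fluorescence followed for 3 min, sampled every second.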
# [11] = target: Muscarinic acetylcholine receptor M1 (Homo sapiens) (UniProt P11229); assay: Cholinergic receptor muscarinic 1 (CHRM1) small molecule agonists, cell-based qHTS assay (AID 1963589); note: nearly all actives have a fitted effect of over 35% in size
# Method in brief: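 Stable CHRM1-CHO cells (human receptor) were incubated 18 h, dye-loaded for 1 h at 37 C and exposed to test compounds for agonist activity, with calcium-dependent fluorescence followed kinetically.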
# [12] = target: Beta-2 adrenergic receptor (Homo sapiens) (UniProt P07550); assay: Adrenergic beta2 receptor (ADRB2) small molecule antagonists, cell-based qHTS assay (AID 1963592); note: nearly all actives have a fitted effect of over 50% in size; note: potency is the fitted concentration of half-maximal effect; for activity change, negative = inhibition: series mostly up to about 92 µM
# Method in brief: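 Cells (CHO, stable ADRB2 overexpression) incubated 18-20hr at 37C; compounds added from DMSO; agonist mix (1nM isoproterenol, 100uM IBMX, 25uM Ro-20-1724) added; 0.5hr RT; d2-cAMP and anti-cAMP-cryptate added; 1hr RT; 665/615 nm read.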
# [13] = target: D(2) dopamine receptor (Homo sapiens) (UniProt P14416); assay: Dopamine D2 receptor (DRD2) small molecule agonists, cell-based qHTS assay (AID 1963594); note: nearly all actives have a fitted effect of over 35% in size
# Method in brief: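 cAMP accumulation in DRD2-HEK293 cells measured by HTRF after 1 h detection; compounds added 10 min before NKH477 (200nM […]) forskolin-analogue stimulation, 30 min at room temperature, with Ro20-1724 present at 0.1 mM final.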
# [14] = target: D(2) dopamine receptor (Homo sapiens) (UniProt P14416); assay: Dopamine D2 receptor (DRD2) small molecule antagonists, cell-based qHTS assay (AID 1963595; active = well fitted inhibition curve with a large enough effect in the signal ratio in the repeat runs, with a control signal flat; the % refers to the signal ratio)
# Method in brief: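 Readout: HTRF cAMP, cAMP-d2 competing with cellular cAMP for anti-cAMP cryptate, read after 1 h. Cells: DRD2-HEK293. Conditions: 0.1 mM Ro20-1724, 12 nM quinpirole, 200 nM NKH477, 30 min RT.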
# [15] = target: 5-hydroxytryptamine receptor 2A (Homo sapiens) (UniProt P28223); assay: 5-hydroxytryptamine receptor 2A (HTR2A) small molecule agonists, cell-based qHTS assay (AID 1963587); note: nearly all actives have a fitted effect of over 30% in size
# Method in brief: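 Kinetic calcium-flux fluorescence (2 min, 1 sec intervals) after compound addition in agonist mode. HTR2A-CHO cells were cultured 18 h, then dye-loaded 1 h at 37 C.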
# [16] = cAMP Responsive Elements (CRE) small molecule agonists, cell-based qHTS assay (AID 1963590)
# Method in brief: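 FRET-based beta-lactamase readout (LiveBLAzer B/G, 2 h RT) quantified CRE activation in HEK 293T CRE-bla cells after 3 h treatment with DMSO-dissolved compounds.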
# [17] = cAMP Responsive Elements (CRE) small molecule antagonists, cell-based qHTS assay (AID 1963591; active = well fitted inhibition curve with a large enough effect in the signal ratio in the repeat runs, not every such curve was filed as active; the % refers to the signal ratio)
# Method in brief: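 qHTS in CRE-bla HEK 293T cells: compound in DMSO, then 0.25 uM NKH477 (final), 3 h at 37 °C/5% CO2; beta-lactamase FRET read-out after 2 h substrate incubation.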
# [18] = target: Muscarinic acetylcholine receptor M1 (Homo sapiens) (UniProt P11229); assay: Cholinergic receptor muscarinic 1 (CHRM1) small molecule antagonists, cell-based qHTS assay (AID 1963588); note: nearly all actives have a fitted effect of over 40% in size
# Method in brief: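 CHRM1-CHO calcium-flux assay, antagonist mode. Cells were seeded 18 h, dye-loaded 1 h at 37 C and given compound for 5 min at RT, then acetylcholine was added at 50nM. FDSS fluorescence was read 3 min; 15 concentrations, three runs.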
# [19] = p53 small molecule agonists, cell-based qHTS assay (AID 1963582; active = well fitted activation curve with a large enough effect in the signal ratio in the repeat runs, not every such curve was filed as active; the % refers to the signal ratio)
# Method in brief: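 Agonist activity was scored from beta-lactamase FRET fluorescence in p53RE-bla cells treated 16 h at 37 C with compounds in DMSO, substrate incubation being 2 h at room temperature.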
# Chain of 5-hydroxytryptamine receptor 2A (Homo sapiens) (P28223 whole entry, looked up): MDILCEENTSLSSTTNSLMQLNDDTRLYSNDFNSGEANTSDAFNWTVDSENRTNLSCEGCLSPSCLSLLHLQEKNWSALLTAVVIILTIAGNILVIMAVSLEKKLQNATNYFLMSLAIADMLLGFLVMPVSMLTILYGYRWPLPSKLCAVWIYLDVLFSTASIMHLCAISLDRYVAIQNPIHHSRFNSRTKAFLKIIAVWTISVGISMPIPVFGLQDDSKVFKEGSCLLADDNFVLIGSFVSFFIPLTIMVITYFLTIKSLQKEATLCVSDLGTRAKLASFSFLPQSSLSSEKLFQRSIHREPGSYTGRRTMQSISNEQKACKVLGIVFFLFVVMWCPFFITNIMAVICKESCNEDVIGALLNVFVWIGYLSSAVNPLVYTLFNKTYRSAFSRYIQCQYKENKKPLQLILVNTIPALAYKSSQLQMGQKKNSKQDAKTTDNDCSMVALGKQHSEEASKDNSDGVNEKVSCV
# Chain of Gonadotropin-releasing hormone receptor (Homo sapiens) (P30968 whole entry, looked up): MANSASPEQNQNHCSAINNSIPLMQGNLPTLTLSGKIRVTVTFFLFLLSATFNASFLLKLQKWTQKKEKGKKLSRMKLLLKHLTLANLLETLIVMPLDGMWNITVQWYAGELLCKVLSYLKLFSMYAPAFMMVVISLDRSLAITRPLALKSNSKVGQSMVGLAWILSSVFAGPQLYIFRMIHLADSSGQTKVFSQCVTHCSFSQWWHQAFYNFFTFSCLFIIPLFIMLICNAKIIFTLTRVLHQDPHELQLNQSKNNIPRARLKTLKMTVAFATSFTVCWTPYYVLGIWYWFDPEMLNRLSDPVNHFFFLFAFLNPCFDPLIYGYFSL
# Chain of D(2) dopamine receptor (Homo sapiens) (P14416 whole entry, looked up): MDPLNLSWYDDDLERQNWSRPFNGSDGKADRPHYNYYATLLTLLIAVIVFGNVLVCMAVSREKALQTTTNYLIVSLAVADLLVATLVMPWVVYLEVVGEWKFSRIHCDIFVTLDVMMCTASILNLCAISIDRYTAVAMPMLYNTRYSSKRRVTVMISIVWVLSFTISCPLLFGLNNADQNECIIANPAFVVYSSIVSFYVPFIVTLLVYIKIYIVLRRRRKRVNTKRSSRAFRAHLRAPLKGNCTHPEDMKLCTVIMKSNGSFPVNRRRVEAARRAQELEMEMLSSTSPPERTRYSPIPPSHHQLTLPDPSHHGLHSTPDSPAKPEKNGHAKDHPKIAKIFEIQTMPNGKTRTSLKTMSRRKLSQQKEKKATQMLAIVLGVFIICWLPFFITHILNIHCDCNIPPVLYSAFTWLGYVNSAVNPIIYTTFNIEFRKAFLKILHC
# Chain of Muscarinic acetylcholine receptor M1 (Homo sapiens) (P11229 whole entry, looked up): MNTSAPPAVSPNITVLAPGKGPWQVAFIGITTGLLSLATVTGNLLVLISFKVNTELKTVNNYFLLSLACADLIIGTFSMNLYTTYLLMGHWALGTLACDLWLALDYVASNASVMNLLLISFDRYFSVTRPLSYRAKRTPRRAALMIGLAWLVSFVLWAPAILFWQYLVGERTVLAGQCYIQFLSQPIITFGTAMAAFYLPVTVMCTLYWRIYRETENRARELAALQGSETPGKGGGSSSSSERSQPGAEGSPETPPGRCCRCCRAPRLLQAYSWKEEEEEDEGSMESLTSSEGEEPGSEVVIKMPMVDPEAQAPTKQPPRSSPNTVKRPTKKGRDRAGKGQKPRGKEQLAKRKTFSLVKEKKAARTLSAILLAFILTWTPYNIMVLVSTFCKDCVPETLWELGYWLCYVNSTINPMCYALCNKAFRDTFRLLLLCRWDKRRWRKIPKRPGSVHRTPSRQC
# Chain of KiSS-1 receptor (Homo sapiens) (Q969F8 whole entry, looked up): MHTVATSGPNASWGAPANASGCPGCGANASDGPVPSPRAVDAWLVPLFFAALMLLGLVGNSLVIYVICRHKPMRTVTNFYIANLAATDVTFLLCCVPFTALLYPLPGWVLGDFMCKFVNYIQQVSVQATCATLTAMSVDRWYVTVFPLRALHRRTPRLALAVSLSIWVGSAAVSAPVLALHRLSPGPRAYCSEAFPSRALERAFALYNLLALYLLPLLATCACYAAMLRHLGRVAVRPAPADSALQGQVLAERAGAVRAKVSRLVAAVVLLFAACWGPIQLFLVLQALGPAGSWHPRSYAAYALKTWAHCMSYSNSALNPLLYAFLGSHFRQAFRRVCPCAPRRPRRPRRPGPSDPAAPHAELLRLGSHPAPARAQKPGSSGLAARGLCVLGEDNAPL
# Chain of Beta-2 adrenergic receptor (Homo sapiens) (P07550 whole entry, looked up): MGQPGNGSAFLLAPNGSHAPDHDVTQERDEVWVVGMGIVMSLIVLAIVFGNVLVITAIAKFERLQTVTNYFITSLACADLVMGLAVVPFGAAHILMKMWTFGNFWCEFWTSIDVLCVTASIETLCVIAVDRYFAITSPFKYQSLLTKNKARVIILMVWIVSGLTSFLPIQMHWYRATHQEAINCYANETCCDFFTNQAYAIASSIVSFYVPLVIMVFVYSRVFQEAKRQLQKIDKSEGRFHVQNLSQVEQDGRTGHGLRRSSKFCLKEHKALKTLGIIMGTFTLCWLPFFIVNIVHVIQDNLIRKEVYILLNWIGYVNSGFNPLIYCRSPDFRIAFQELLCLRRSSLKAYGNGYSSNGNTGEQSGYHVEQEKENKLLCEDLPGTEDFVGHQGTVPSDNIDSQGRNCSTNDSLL
smiles,measurement,setting,value
C/C=C/C(=O)Oc1c(CCCCCC(C)C)cc([N+](=O)[O-])cc1[N+](=O)[O-],Potency,[1],17.2 µM (active)
same,Potency,[2],inactive
same,Potency,[3],38.9 µM (active)
same,outcome,[4],inactive
same,outcome,[5],inactive
same,Potency,[6],inactive
same,Potency,[7],14.5 µM (active)
same,Potency,[8],40.8 µM (active)
same,Potency,[9],11.5 µM (active)
same,Potency,[10],21.1 µM (active)
same,Potency,[11],inactive
same,Potency,[12],inactive
same,Potency,[13],inactive
same,Potency,[14],inactive
CCCCCCC1CCCC(=O)O1 (configuration not stated),Potency,[1],inactive
same,Potency,[2],inactive
same,Potency,[3],inactive
same,outcome,[4],inactive
same,outcome,[5],inactive
same,Potency,[6],inactive
same,Potency,[7],inactive
same,Potency,[8],inactive
same,Potency,[9],inactive
same,Potency,[10],inactive
same,Potency,[15],inactive
same,Potency,[11],inactive
same,Potency,[12],inactive
same,Potency,[13],inactive
same,Potency,[14],inactive
COc1cc2nc(N3CCN(C(=O)c4ccco4)CC3)nc(N)c2cc1OC,"activity change, negative = cytotoxicity",[1],-15.2% [at 19 µM]
same,"activity, positive = activation",[2],-0.0377% [at 19 µM]
same,activity change,[3],"-0.192% [at 11.8 µM, hits give high values]"
same,activation,[4],1.31% [at 15.8 µM]
same,activation,[5],0.594% [at 11.8 µM]
same,activation,[6],-0.142% [at 13.5 µM]
same,Potency,[7],0.972 µM (active)
same,"activity change, negative = cytotoxicity",[8],0.442% [at 13.5 µM]
same,"activity change, negative = cytotoxicity",[9],24.1% [at 13.5 µM]
same,activation,[16],-0.578% [at 19 µM]
same,"activity change, negative = inhibition",[17],4.27% [at 18.9 µM]
same,Potency,[12],14.6 µM (active)
same,activation,[13],10.2% [at 19 µM]
same,"activity change, negative = inhibition",[14],1.94% [at 18.9 µM]
COc1cc(-c2nc(NC(=O)c3cc4cc(C)cc(C)c4n3CC(=O)O)sc2CCC2CCCCC2)c(OC)cc1Cl,Potency,[1],17.7 µM (active)
same,Potency,[2],12.5 µM (active)
same,Potency,[3],inactive
same,outcome,[4],inactive
same,outcome,[5],inactive
same,Potency,[6],inactive
same,Potency,[7],inactive
same,Potency,[9],6.65 µM (active)
same,Potency,[10],inactive
same,Potency,[15],inactive
same,Potency,[18],inactive
same,Potency,[11],inactive
same,Potency,[12],inactive
same,Potency,[13],inactive
same,Potency,[14],inactive
COc1ccc(OC)c(OC)c1,Potency,[1],inactive
same,Potency,[2],inactive
same,Potency,[3],inactive
same,outcome,[4],inactive
same,outcome,[5],inactive
same,Potency,[6],inactive
same,Potency,[7],inactive
same,Potency,[8],inactive
same,Potency,[9],inactive
same,Potency,[10],inactive
same,Potency,[15],inactive
same,Potency,[18],inactive
same,Potency,[11],inactive
same,Potency,[16],inactive
same,Potency,[17],inactive
same,Potency,[12],inactive
same,Potency,[13],inactive
same,Potency,[14],inactive
NNc1nc(-c2ccc([N+](=O)[O-])cc2)cs1,Potency,[1],30.6 µM (active)
same,Potency,[2],30.6 µM (active)
same,Potency,[3],inactive
same,outcome,[4],inactive
same,outcome,[5],inactive
same,Potency,[6],inactive
same,Potency,[7],inactive
same,Potency,[8],inactive
same,Potency,[9],inactive
same,Potency,[10],inactive
same,Potency,[18],inactive
same,Potency,[11],inactive
same,Potency,[14],inactive
CCOC(=O)OCC/C(SC(=O)OCC)=C(\C)N(C=O)Cc1cnc(C)nc1N,Potency,[1],inactive
same,Potency,[2],inactive
same,Potency,[3],inactive
same,outcome,[4],inactive
same,outcome,[5],inactive
same,Potency,[6],inactive
same,Potency,[8],inactive
same,Potency,[9],inactive
same,Potency,[19],inactive
same,Potency,[10],inactive
same,Potency,[18],inactive
same,Potency,[16],inactive
same,Potency,[17],inactive
